Twelve compounds from PubChem BioAssay (EPA / NIEHS) can be followed below.

For assay [1], the target named is Cellular tumor antigen p53 (Homo sapiens) (UniProt P04637). Description: TOX21_p53_BLA_p2_ratio: Tox21 HCT-116 p53 Agonism Beta-lactamase Assay, Ratio, Phase 2 (AID 2283592). In a few lines: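 DMSO-normalized, positive-direction endpoint derived from the 460 nm/530 nm FRET ratio in HCT116 p53 beta-lactamase reporter cells exposed 16 h at 37C and loaded with CCF4-AM for 2 h.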

Assay [2] has the same target. Description: TOX21_p53_BLA_p3_ratio: Tox21 HCT-116 p53 Agonism Beta-lactamase Assay, Ratio, Phase 3 (AID 2283596). Put shortly:
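Cells were seeded at 4000/well, rested 5 h at 37C, then dosed with DMSO compound solutions (217-fold dilution) for 16 h. CCF4-AM substrate was loaded for 2 h at room temperature, and the 460/530 nm emission ratio was fitted for gain of signal versus DMSO.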

A short description of assay [3]: TOX21_p53_BLA_p5_viability: Viability Assessment in the Tox21 HCT-116 p53 Agonism Beta-lactamase Assay, Phase 5 (AID 2283600). Put shortly:
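Here cell health was gauged by ATP levels in wells holding 4000 cells, each treated 16 h with DMSO-delivered compounds at 217-fold dilution; reduced luminescence marked toxicity.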

The target of assay [4] is Cellular tumor antigen p53 (Homo sapiens) (UniProt P04637). Nature of the assay: TOX21_p53_BLA_p4_ratio: Tox21 HCT-116 p53 Agonism Beta-lactamase Assay, Ratio, Phase 4 (AID 2283601). Put shortly: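 HCT116 cells carrying an inducible beta-lactamase reporter were plated at 4000 cells/well, rested 5 h, then exposed to compounds in DMSO (217-fold dilution) for 16 h at 37C. CCF4-AM substrate was loaded 2 h at room temperature; 460/530 nm emission ratio scored gain-of-signal versus DMSO.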

For assay [5] the target is unchanged. Description: TOX21_p53_BLA_p5_ratio: Tox21 HCT-116 p53 Agonism Beta-lactamase Assay, Ratio, Phase 5 (AID 2283599). Put shortly: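 HCT-116 cells carrying a p53-inducible beta-lactamase reporter were seeded at 4000 cells/well and dosed after 5 h with compound in DMSO (217-fold dilution). After 16 h at 37C, CCF4-AM substrate was added for 2 h, and the 460/530 nm emission ratio was scored as gain-of-signal versus DMSO.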

The target in assay [6] is Thyroid hormone receptor alpha (Rattus norvegicus) + Thyroid hormone receptor beta (Rattus norvegicus) (UniProt P18113+P63059). Nature of the assay: TOX21_TR_LUC_GH3_Antagonist_Followup: Tox21 GH3 Thyroid Hormone Receptor Antagonism Luciferase Follow-Up Assay (AID 2283942). Put shortly: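 In a GH3 luciferase reporter line, test chemicals spanning 92 uM to 5nM final are co-incubated 24 h with 1.0 nM T3. Activity is expressed as relative luminescence units and analysed relative to DMSO.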

In the next assay the target is THRA (gene 7067) (UniProt P10827). Description: TOX21_TRA_COA_Antagonist_Followup_ratio: Tox21 Thyroid Hormone Receptor alpha Antagonism through Coactivator Recruitment Follow-Up Assay, Ratio (AID 2283953). Put shortly: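 We measured antagonism of T3-type coactivator recruitment using a TR-FRET ratio (emission 520 and 495 nm) between a Tb-labelled anti-GST antibody on TRα LBD (2.5 nM) and SRC-2 peptide (200 nM). Activity was scaled between DMSO and T3 wells.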
THRA (gene 7067), sequence (P10827 whole entry, looked up, the tested form may be a part): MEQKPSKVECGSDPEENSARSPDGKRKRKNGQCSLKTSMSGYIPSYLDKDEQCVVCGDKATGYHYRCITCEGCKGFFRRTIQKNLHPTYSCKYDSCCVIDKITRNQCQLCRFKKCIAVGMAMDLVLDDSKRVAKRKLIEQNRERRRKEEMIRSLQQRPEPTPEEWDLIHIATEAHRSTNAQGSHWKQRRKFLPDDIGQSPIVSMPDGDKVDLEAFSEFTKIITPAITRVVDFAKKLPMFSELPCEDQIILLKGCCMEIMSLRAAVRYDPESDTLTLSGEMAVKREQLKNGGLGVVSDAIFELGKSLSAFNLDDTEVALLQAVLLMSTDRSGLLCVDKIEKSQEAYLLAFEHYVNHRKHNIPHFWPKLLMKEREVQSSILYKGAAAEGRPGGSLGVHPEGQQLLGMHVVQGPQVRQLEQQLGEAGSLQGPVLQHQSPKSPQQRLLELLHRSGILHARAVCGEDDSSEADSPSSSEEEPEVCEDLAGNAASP

Assay [7] addresses THRB (gene 7068) (UniProt P10828). Description: TOX21_TRB_BLA_Antagonist_Followup_ratio: Tox21 Thyroid Hormone Receptor beta Antagonism Beta-lactamase (BLA) Follow-Up Assay, Ratio (AID 2283958). Put shortly: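 Using charcoal-stripped 2% FBS medium, human TRβ-LBD/GAL4 reporter HEK293T cells received test compounds for 18 h. The endpoint is the cleaved-to-uncleaved substrate ratio (460/530 nm).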

Assay [8] in a line: TOX21_TRB_BLA_Antagonist_Followup_viability: Viability Assessment in the Tox21 Thyroid Hormone Receptor beta Antagonism Beta-lactamase (BLA) Follow-Up Assay (AID 2283961). In a few lines: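 In the same wells as the reporter read, cell health was gauged by CellTiter-Glo ATP luminescence, with signal loss indicating reduced viability. Cells had been exposed to test compounds for 18 h.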

Assay [9] has as its target THRB (gene 7068) (UniProt P10828). Nature of the assay: TOX21_TRB_COA_Antagonist_Followup_ratio: Tox21 Thyroid Hormone Receptor beta Antagonism through Coactivator Recruitment Follow-Up Assay, Ratio (AID 2283967). In a few lines: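 Coactivator (SRC-2) recruitment to purified GST-TRβ ligand-binding domain is monitored by terbium-to-fluorescein energy transfer, emission ratio 520:495 nm. DMSO wells define 0% and T3 wells 100% activity.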

Assay [10] deals with Retinoic acid receptor RXR-alpha (Homo sapiens) (UniProt P19793). Description: TOX21_TR_RXR_BLA_Antagonist_Followup_ratio: Tox21 Thyroid Hormone Receptor beta Retinoid X Receptor alpha (RXRa) Antagonism Beta-lactamase (BLA) Follow-Up Assay, Ratio (AID 2283972). Put shortly: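 Compounds were tested in triplicate at 11 concentrations on RXRa-bla HEK293T cells for 16 h. Substrate cleavage ratio, normalized to DMSO, gave the endpoint.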
Retinoic acid receptor RXR-alpha (Homo sapiens), sequence (P19793 whole entry, looked up): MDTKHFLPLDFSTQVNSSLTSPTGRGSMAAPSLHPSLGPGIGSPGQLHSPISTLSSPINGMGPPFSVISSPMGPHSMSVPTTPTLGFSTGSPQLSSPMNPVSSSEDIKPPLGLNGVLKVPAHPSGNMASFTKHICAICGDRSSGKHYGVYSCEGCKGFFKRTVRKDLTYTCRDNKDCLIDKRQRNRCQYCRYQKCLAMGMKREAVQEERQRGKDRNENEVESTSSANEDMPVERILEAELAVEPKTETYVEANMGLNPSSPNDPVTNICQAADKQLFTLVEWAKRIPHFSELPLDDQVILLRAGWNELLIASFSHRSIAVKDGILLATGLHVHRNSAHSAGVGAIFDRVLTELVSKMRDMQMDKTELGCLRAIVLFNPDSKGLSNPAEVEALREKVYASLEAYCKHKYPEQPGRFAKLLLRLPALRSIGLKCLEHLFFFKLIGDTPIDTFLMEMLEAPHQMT

Assay [11] has as its target PGR (gene 5241) (UniProt P06401). Nature of the assay: TOX21_PR_BLA_Followup_Antagonist_ratio: Tox21 HEK293 Progesterone Receptor (PR) Antagonism Beta-lactamase Follow-Up Assay, Ratio (AID 2283934).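 Note: PR-UAS-bla HEK293T cells stimulated with 1 nM R5020 agonist for 16 hr.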 In a few lines:
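Measured in PR-UAS-bla HEK293T cells co-treated with compound and 1 nM promegestone for 16 hr; beta-lactamase ratio read after 2 h FRET substrate loading, with parallel CellTiter-Glo cytotoxicity.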

A short description of assay [12]: TOX21_PR_BLA_Followup_Agonist_viability: Viability Assessment in the Tox21 HEK293 Progesterone Receptor (PR) Agonism Beta-lactamase Follow-Up Assay (AID 2283935).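 Note: signal loss means lower viability so actives are cytotoxic.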 Put shortly: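 Viability is read as CellTiter-Glo luminescence, where loss of signal indicates cytotoxicity. The cells are PR-UAS-bla HEK293T given compounds for 16 hr at 37C and 5% CO2, in the same wells used for the bla readout.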

The target of assay [13] is PGR (gene 5241) (UniProt P06401). Description: TOX21_PR_LUC_Followup_Antagonist: Tox21 HEK293 Progesterone Receptor (PR) Antagonism Luciferase Follow-Up Assay (AID 2283938).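 Note: curve fitted upward as signal gain over DMSO baseline despite antagonist label.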 Put shortly:
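Luciferase reporter in HEK293-PR-A-luc cells: 16 h compound treatment at 37C, ONE-Glo luminescence detection, DMSO as negative control and baseline.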

Assay [14] can be described thus: TOX21_PR_LUC_Followup_Antagonist_viability: Viability Assessment in the Tox21 HEK293 Progesterone Receptor (PR) Antagonism Luciferase Follow-Up Assay (AID 2283940). In a few lines: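 Loss of CellTiter-Glo ATP signal indicates cytotoxicity in HEK293-PR-A-luc cells grown in 10% charcoal-stripped FBS medium, seeded 3,000 per well and incubated 16 h with compound at 37C.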

Assay [15] is described as follows: CCTE_Harrill_HTTr_Viability_MCF7: CCTE's 6-hour Cell Viability Assessment for the High-Throughput Transcriptomics (HTTr) Platform, in MCF-7 cells cultured in DMEM + 10% fetal bovine serum, Harrill Lab (AID 2284010; active = hit-call score of the fitted dose curve at least 0.9, where 1 is the maximum; inactive = score below 0.9). Put shortly: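 Eight-point concentration series, six-hour exposure. Propidium iodide exclusion imaged to assess membrane integrity as a cytotoxicity readout; bidirectional fitting was done with DMSO as negative control and activity baseline.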

A short description of assay [16]: CCTE_Harrill_HTTr_CellCount_MCF7: CCTE's Cell Proliferation Assessment for the High-Throughput Transcriptomics (HTTr) Platform, Harrill Lab (AID 2284012).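 Note: count of Hoechst-stained nuclei per well by high-content imaging in MCF-7 cells; cells exposed to compound for six hours; intended direction is loss of nuclei count meaning fewer cells.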 Put shortly:
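For this full-screen endpoint, MCF-7 cultures received eight compound dilutions for six hours. Well nuclei counts from Hoechst imaging were analyzed relative to DMSO.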

Records with an inconclusive call do not appear. Activity calls are given as the source filed them. Rule for the calls, unless noted: active = hit-call score of the fitted dose curve at least 0.9, where 1 is the maximum; inconclusive = response in the unintended direction; inactive = score below 0.9.

Cellular tumor antigen p53 (Homo sapiens), sequence (P04637 whole entry, looked up): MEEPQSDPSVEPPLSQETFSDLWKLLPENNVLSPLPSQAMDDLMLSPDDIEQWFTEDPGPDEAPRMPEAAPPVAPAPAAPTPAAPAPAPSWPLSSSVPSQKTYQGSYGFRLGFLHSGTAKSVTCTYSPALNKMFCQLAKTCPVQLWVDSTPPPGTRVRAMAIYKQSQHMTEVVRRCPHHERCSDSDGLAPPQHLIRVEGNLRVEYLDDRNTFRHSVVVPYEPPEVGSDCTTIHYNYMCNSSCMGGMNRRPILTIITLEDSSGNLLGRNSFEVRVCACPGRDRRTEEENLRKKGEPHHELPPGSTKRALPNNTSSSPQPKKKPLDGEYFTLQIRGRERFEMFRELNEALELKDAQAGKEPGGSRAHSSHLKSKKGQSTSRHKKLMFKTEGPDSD
THRB (gene 7068), sequence (P10828 whole entry, looked up, the tested form may be a part): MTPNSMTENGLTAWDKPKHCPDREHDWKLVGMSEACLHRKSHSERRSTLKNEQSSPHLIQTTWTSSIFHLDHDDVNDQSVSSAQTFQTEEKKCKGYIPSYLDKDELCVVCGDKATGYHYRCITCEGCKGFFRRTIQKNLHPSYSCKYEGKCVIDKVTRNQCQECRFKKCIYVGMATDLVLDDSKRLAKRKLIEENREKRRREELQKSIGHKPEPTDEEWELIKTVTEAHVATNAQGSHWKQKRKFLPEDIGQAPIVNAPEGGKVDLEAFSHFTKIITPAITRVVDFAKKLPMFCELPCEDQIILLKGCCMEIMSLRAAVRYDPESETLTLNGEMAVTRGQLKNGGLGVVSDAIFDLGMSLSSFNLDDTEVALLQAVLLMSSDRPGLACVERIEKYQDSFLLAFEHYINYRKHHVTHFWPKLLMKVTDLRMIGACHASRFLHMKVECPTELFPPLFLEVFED
PGR (gene 5241), sequence (P06401 whole entry, looked up): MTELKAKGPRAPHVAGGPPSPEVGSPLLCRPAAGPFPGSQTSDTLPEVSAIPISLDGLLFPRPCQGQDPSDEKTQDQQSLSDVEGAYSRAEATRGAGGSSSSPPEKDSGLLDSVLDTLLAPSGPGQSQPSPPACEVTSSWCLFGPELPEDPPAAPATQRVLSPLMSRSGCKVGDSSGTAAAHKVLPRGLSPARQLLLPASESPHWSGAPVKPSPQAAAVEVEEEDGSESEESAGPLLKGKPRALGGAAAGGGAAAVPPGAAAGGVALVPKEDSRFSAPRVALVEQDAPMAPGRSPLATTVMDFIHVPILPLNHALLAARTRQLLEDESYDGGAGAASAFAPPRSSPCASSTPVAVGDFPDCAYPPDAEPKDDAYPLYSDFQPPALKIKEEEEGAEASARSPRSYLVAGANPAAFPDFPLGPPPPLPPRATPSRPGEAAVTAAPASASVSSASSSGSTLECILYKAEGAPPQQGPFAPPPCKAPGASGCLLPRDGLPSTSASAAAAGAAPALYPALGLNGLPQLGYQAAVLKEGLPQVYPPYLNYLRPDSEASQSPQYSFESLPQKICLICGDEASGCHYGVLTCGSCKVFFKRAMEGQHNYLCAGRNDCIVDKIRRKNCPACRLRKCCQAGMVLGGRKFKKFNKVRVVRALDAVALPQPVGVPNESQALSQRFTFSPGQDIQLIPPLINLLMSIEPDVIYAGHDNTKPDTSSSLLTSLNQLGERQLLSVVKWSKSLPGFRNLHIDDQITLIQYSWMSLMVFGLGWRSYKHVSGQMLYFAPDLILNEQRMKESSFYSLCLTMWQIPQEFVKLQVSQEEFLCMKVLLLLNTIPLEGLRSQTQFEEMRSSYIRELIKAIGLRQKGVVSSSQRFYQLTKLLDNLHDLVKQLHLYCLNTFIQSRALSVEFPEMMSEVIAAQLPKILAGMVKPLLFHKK

As usually defined, the AC50 is the concentration giving half of the maximal activity seen. With `CC(C)=CCN1CC[C@@]2(C)c3cc(O)ccc3C[C@@H]1[C@@H]2C`, the AC50 in assay [1] is 86.2 µM (active). In addition, the result in assay [2], in assay [3] and in assay [4] was inactive.

Take `S=C=NCc1ccccc1`: the result in assay [1], in assay [5], in assay [3] and in assay [4] was inactive. The AC50 in assay [2] is 42.9 µM (active).

For the compound `CC(=O)OO`, the outcome in [1], in assay [2], in [5] and in assay [4] was inactive.

As for `CCCCCCCCCBr`, the result in assay [1], in assay [2], in [3] and in [4] was inactive.

Regarding `CCCC[N+]1(C)CCCC1` (tested in a mixture with another compound), the result in assay [1], in [2] and in assay [5] was inactive. For the same compound, the AC50 in [4] was 86.9 µM (active).

For the compound `CC[C@@H](CO)NC(=O)[C@@H]1C=C2c3cccc4c3c(cn4C)C[C@H]2N(C)C1`, the outcome in [1], in assay [2], in [5] and in [4] was inactive.

Regarding `O=C(N[C@H]1N=C(c2ccccc2F)c2cccc3c2N(CC3)C1=O)c1cc2ccccc2[nH]1`, the outcome in [1], in assay [2], in assay [5] and in assay [4] was inactive.

As to `COc1c(C(C)(C)C)cc([N+](=O)[O-])c(C)c1[N+](=O)[O-]`, the result in assay [1], in assay [2], in assay [3] and in assay [4] was inactive.

With `COc1cc([C@@H]2c3cc4c(cc3[C@@H](O)[C@H]3COC(=O)[C@H]23)OCO4)cc(OC)c1O`, the AC50 in assay [1] is 35.5 µM (active); with THRB (gene 7068) [7], 653 nM (active). For the same compound, the result (in [2]; in [5]; in assay [4]; in [6]; with THRA (gene 7067); in assay [8]) was inactive. In addition, the outcome (in the assay with THRB (gene 7068) [9]; in assay [10]) was inactive.

Consider `CCOP(=O)(OCC)OP(=O)(OCC)OCC`, for which the result in assay [1], in [2], in assay [5] and in assay [4] was inactive.

Take `C[C@]12C=CC(=O)C=C1CC[C@@H]1[C@@H]2CC[C@@]2(C)[C@H]1CC[C@]2(C)O`: the outcome (in assay [1]; in assay [2]; in assay [5]; in assay [4]; in the assay with PGR (gene 5241) [11]; in assay [12]) was inactive. Further, the result (with PGR (gene 5241) [13]; in assay [14]) was inactive.

On to `Cc1ccc2cc(C)ccc2c1`, for which the outcome in assay [1], in assay [2], in assay [5], in assay [3], in assay [4] and in assay [15] was inactive. In addition, the outcome in [16] was inactive.
